Measurements as given in PubChem BioAssay AID1159580 (chemical genetic matrix, 2015).
Values joined by “and” are separate entries in the source; they are usually repeats but may differ in a detail not shown here. Equal values may be shown once. Among all 5,500 compounds or so, about 2,000 (36%) were called active. Inconclusive results (about 18%) are left out. Rule as the data show it: active = normalized growth mostly below about 0.91 (no sharp cut-off); inconclusive = no clear call, values can overlap the other calls; inactive = mostly above about 0.92. Some of the results follow.

Test: chemical genetic growth profiling, strain panel (AID 1159580);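 also: tested at 20 µM; growth read once vehicle control cultures reached saturation at 30 °C; 1 = growth at the plate median or of vehicle wells; lower values mean less growth of the strain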
Conditions: growth OD

Measured: normalized growth

CNCCC(Oc1ccc(C(F)(F)F)cc1)c1ccccc1 (stereo unspecified)
inactive: S. cerevisiae deletion strains, locus YJR075W, strain HOC1, hits give low values 0.985 and 1.01 | S. cerevisiae deletion strains, locus YKL009W, strain mrt4, hits give low values 0.959 | S. cerevisiae deletion strains, locus YKL068W, hits give low values 1 | S. cerevisiae deletion strains, locus YKL085W, strain MDH1 (second series), hits give low values 0.999 | S. cerevisiae deletion strains, locus YKL085W, strain MDH1, hits give low values 0.999 | S. cerevisiae deletion strains, locus YKL160W, strain elf1, hits give low values 0.984 | S. cerevisiae deletion strains, locus YKL190W, strain CNB1, hits give low values 1.01 | S. cerevisiae deletion strains, locus YKR001C, strain vps1, hits give low values 1.01 | S. cerevisiae deletion strains, locus YKR026C, strain gcn3, hits give low values 0.983 | S. cerevisiae deletion strains, locus YKR091W, strain srl3, hits give low values 0.991 | S. cerevisiae deletion strains, locus YLL001W, strain dnm1, hits give low values 0.979 | S. cerevisiae deletion strains, locus YLL026W, hits give low values 0.987 | S. cerevisiae deletion strains, locus YLL041C, strain sdh2, hits give low values 0.988 | S. cerevisiae deletion strains, locus YLR027C, strain aat2, hits give low values 0.99 | S. cerevisiae deletion strains, locus YLR058C, strain SHM2, hits give low values 1.01 | S. cerevisiae deletion strains, locus YLR102C, strain apc9, hits give low values 0.987 | S. cerevisiae deletion strains, locus YLR113W, strain HOG1, hits give low values 1.01 | S. cerevisiae deletion strains, locus YLR221C, strain rsa3, hits give low values 0.985 | S. cerevisiae deletion strains, locus YLR258W, strain gsy2, hits give low values 0.99 | S. cerevisiae deletion strains, locus YLR262C, strain YPT6 (second series), hits give low values 1.04 | S. cerevisiae deletion strains, locus YLR268W, strain sec22, hits give low values 0.985 | S. cerevisiae deletion strains, locus YLR320W, strain mms22, hits give low values 0.968 | S. cerevisiae deletion strains, locus YLR330W, strain CHS5, hits give low values 1.01 | S. cerevisiae deletion strains, locus YLR342W, strain FKS1 (second series), hits give low values 0.982 | S. cerevisiae deletion strains, locus YLR342W, strain FKS1, hits give low values 0.988 | S. cerevisiae deletion strains, locus YLR357W, strain rsc2, hits give low values 0.977 | S. cerevisiae deletion strains, locus YLR370C, strain arc18, hits give low values 0.981 | S. cerevisiae deletion strains, locus YLR371W, strain rom2, hits give low values 0.985 | S. cerevisiae deletion strains, locus YLR384C, strain iki3, hits give low values 0.97 | S. cerevisiae deletion strains, locus YLR418C, strain cdc73, hits give low values 0.983 | S. cerevisiae deletion strains, locus YML016C, strain PPZ1, hits give low values 1.02 | S. cerevisiae deletion strains, locus YML032C, strain rad52, hits give low values 0.998 | S. cerevisiae deletion strains, locus YML120C, strain ndi1, hits give low values 0.993 | S. cerevisiae deletion strains, locus YML124C, strain tub3, hits give low values 0.992 | S. cerevisiae deletion strains, locus YMR058W, strain fet3, hits give low values 0.99 | S. cerevisiae deletion strains, locus YMR078C, strain ctf18, hits give low values 0.999 | S. cerevisiae deletion strains, locus YMR125W, strain sto1, hits give low values 0.989 | S. cerevisiae deletion strains, locus YMR129W, hits give low values 0.998 | S. cerevisiae deletion strains, locus YMR205C, strain PFK2, hits give low values 0.967 | S. cerevisiae deletion strains, locus YMR223W, strain ubp8, hits give low values 0.996 | S. cerevisiae deletion strains, locus YMR231W, strain pep5, hits give low values 0.992 | S. cerevisiae deletion strains, locus YMR263W, strain SAP30, hits give low values 0.995 | S. cerevisiae deletion strains, locus YMR307W, strain GAS1, hits give low values 1.09 | S. cerevisiae deletion strains, locus YNL067W, strain RPL9B, hits give low values 1.01 | S. cerevisiae deletion strains, locus YNL071W, strain lat1, hits give low values 0.993 | S. cerevisiae deletion strains, locus YNL128W, strain TEP1, hits give low values 0.992 and 1.03 | S. cerevisiae deletion strains, locus YNL153C, strain GIM3, hits give low values 1.01 | S. cerevisiae deletion strains, locus YNL175C, strain NOP13, hits give low values 1.01 | S. cerevisiae deletion strains, locus YNL183C, strain NPR1, hits give low values 0.986 | S. cerevisiae deletion strains, locus YNL197C, strain WHI3, hits give low values 0.979 | S. cerevisiae deletion strains, locus YNL209W, strain ssb2, hits give low values 1.01 | S. cerevisiae deletion strains, locus YNL224C, strain SQS1, hits give low values 1.04 | S. cerevisiae deletion strains, locus YNL233W, strain BNI4, hits give low values 1.01 | S. cerevisiae deletion strains, locus YNL248C, strain rpa49, hits give low values 0.99 | S. cerevisiae deletion strains, locus YNL250W, strain rad50, hits give low values 0.996 | S. cerevisiae deletion strains, locus YNL271C, strain bni1, hits give low values 0.99 | S. cerevisiae deletion strains, locus YNL298W, strain CLA4, hits give low values 0.988 | S. cerevisiae deletion strains, locus YNL307C, strain MCK1, hits give low values 0.993 | S. cerevisiae deletion strains, locus YNL322C, strain KRE1 (second series), hits give low values 0.986 | S. cerevisiae deletion strains, locus YNL322C, strain KRE1, hits give low values 1 | S. cerevisiae deletion strains, locus YNR049C, strain mso1, hits give low values 0.987 | S. cerevisiae deletion strains, locus YNR052C, strain pop2, hits give low values 1 | S. cerevisiae deletion strains, locus YOL006C, strain TOP1, hits give low values 0.884 | S. cerevisiae deletion strains, locus YOL012C, strain htz1 0.953 | S. cerevisiae deletion strains, locus YOL147C, strain pex11, hits give low values 0.995 | S. cerevisiae deletion strains, locus YOR001W, strain rrp6, hits give low values 0.985 | S. cerevisiae deletion strains, locus YOR061W, strain CKA2, hits give low values 1.01 | S. cerevisiae deletion strains, locus YOR069W, strain VPS5, hits give low values 0.998 | S. cerevisiae deletion strains, locus YOR070C, strain gyp1, hits give low values 0.99 | S. cerevisiae deletion strains, locus YOR080W, strain dia2, hits give low values 0.997 | S. cerevisiae deletion strains, locus YOR083W, strain WHI5 (second series), hits give low values 0.908 | S. cerevisiae deletion strains, locus YOR083W, strain WHI5, hits give low values 0.982 | S. cerevisiae deletion strains, locus YOR106W, strain vam3, hits give low values 0.986 | S. cerevisiae deletion strains, locus YOR136W, strain idh2, hits give low values 0.99 | S. cerevisiae deletion strains, locus YOR144C, strain elg1, hits give low values 0.995 | S. cerevisiae deletion strains, locus YOR184W, strain ser1, hits give low values 1 | S. cerevisiae deletion strains, locus YOR231W, strain MKK1, hits give low values 1.02 | S. cerevisiae deletion strains, locus YOR265W, strain rbl2, hits give low values 0.995 | S. cerevisiae deletion strains, locus YOR270C, strain vph1, hits give low values 0.9 | S. cerevisiae deletion strains, locus YOR290C, strain snf2, hits give low values 0.981 | S. cerevisiae deletion strains, locus YOR316C, strain cot1, hits give low values 1 | S. cerevisiae deletion strains, locus YPL051W, strain arl3, hits give low values 0.992 | S. cerevisiae deletion strains, locus YPL055C, strain LGE1, hits give low values 1.02 and 1 | S. cerevisiae deletion strains, locus YPL078C, strain atp4, hits give low values 0.983 | S. cerevisiae deletion strains, locus YPL106C, strain sse1, hits give low values 0.971 | S. cerevisiae deletion strains, locus YPL240C, strain hsp82, hits give low values 0.997 | S. cerevisiae deletion strains, locus YPL241C, strain CIN2, hits give low values 1 | S. cerevisiae deletion strains, locus YPL256C, strain CLN2, hits give low values 1.06 | S. cerevisiae deletion strains, locus YPR119W, strain clb2, hits give low values 1 | S. cerevisiae deletion strains, locus YPR141C, strain kar3, hits give low values 0.999 | S. cerevisiae deletion strains, locus YPR163C, strain tif3, hits give low values 0.998 | S. cerevisiae deletion strains, locus YPR167C, strain met16, hits give low values 0.992 | S. cerevisiae deletion strains, strain wtn01, hits give low values 1.01 | S. cerevisiae strains, strain wild type, hits give low values 0.998
active: S. cerevisiae deletion strains, locus YLR039C, strain RIC1, hits give low values 1.41 [resistant] | S. cerevisiae deletion strains, locus YLR262C, strain YPT6, hits give low values 1.46 [resistant]
